Assay results reported in PubChem BioAssay AID2108 (National Center for Advancing Translational Sciences (NCATS), 2009).
Inconclusive results are not listed. A number with no mark means an inactive call. Calls come from the whole dose curve; as a rule, active = well fitted curve in the direction sought with a large enough effect; inconclusive = small, poorly fitted or top-dose-only effect, or effect the other way, or another doubt; inactive = no such curve, though single readings can be large or run the other way. Non-standard residues stand in square brackets, D forms with d. Residues, ends and D or L forms follow the SMILES beside them. *: point of attachment. Nle = CCCC[C@H](N)C(=O)O; Boc = CC(C)(C)OC(=O)*

biological target: Alpha-galactosidase A (Homo sapiens) (UniProt P06280); assay: Confirmation of Inhibitors of Human alpha-Galactosidase Using Spleen Homogenate; conditions: alpha-galactosidase enzyme activity; series mostly up to 56.2 µM; activity change: at the top concentration; note: 0% is about no effect
Sequence (P06280 32-429 limits assumed): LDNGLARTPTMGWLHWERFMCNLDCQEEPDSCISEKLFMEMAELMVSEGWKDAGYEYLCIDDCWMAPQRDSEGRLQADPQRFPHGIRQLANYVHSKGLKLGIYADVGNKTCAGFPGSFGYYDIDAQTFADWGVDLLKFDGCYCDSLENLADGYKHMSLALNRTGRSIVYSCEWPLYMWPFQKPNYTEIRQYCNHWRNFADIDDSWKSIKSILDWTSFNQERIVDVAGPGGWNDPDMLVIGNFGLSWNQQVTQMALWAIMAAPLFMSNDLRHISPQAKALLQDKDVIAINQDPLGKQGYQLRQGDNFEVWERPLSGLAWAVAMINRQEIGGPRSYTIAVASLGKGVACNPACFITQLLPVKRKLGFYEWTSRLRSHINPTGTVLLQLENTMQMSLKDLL
Source text: NIH Chemical Genomics Center [NCGC]
NIH Molecular Libraries Probe Production Centers Network [MLPCN]
Assay Submitter (PI): Wei Zheng
Alpha-galactosidase is a homodimeric glycoprotein that hydrolyzes the terminal alpha-galactosyl moieties from glycolipids and glycoproteins. Deficiency of this enzyme results in Fabry Disease with progressive accumulation of globotriaosylceramide and other glycosphingolipids in vascular endothelial cells that causes renal failure, myocardial infarction and stroke, and premature death in patients. It has been reported that the improper folding and trafficking of alpha-galactosidase resulting from genetic mutations may account for a significant number of Fabry patients. […] We optimized this alpha-galactosidase assay in 1536-well plate format for identification of novel small molecule inhibitors or activators with structures other than the sugar analogs in order to develop new pharmacological chaperones. In particular, this assay is directed towards discovering compounds active in more natural setting, tissue homogenate, that may have been missed by screens of the purified enzyme under more stringent conditions. This assay attempted to confirm hits from the primary screening.
NCGC Assay Protocol Summary:
This is a fluorogenic enzyme assay with 4-methylumbelliferyl-alpha-D-galactopyranoside as the substrate and human spleen homogenate containing alpha-galactosidase as the enzyme preparation. Upon hydrolysis of this fluorogenic substrate, the resulting product, 4-methylumbelliferone (which excites at 365 nm and emits at 440 nm) can be detected by a fluorescence plate reader. Data were normalized to the controls for basal activity (without enzyme) and 100% activity (with enzyme). The AC50 values were determined from concentration-response data modeled with the standard Hill equation.
Assay buffer: 50 mM citric acid (titrated with potassium phosphate to pH 5.0), 0.01% Tween-20 (pH 5.0 is an optimal condition for this enzyme assay)
1536-well assay protocol for the alpha-galactosidase from human spleen homogenate:
(1) Add 2 ul/well spleen homogenate (1 ug)
(2) Add 23 nL compounds in DMSO solution. The final titration was 0.5 nM to 58 uM.
(3) Add 2 ul of substrate (1 mM final)
(4) Incubate at 37C for 40 min
(5) Add 2 ul stop solution (1M NaOH and 1M Glycine mixture, pH 10)
(6) Detect the assay plate in a ViewLux plate reader (PerkinElmer) with Ex=365 nm and Em=440nm.
Keywords: Alpha-galactosidase, Fabry Disease, pharmacological chaperone, chaperone therapy, high throughput screening, alpha- galactosidase inhibitor, MLSMR, MLSCN, NIH Roadmap, qHTS and NCGC

Row | Compound | activity change
1 | CCOC(=O)c1ccc(NC(=O)c2ccccc2)cc1 | 5.58% [at 23.6 µM]
2 | CCOC(=O)C(CC)(CCC(=O)O)c1csc(Nc2ccc(C)cc2)n1 (stereo not given) | 9.44% [at 23.6 µM]
3 | CCNc1ccc(C2(O)C(=O)c3ccccc3C2=O)cc1 | -1.5%
4 | CC1(CCc2ccc3c(c2)OCO3)NC(=O)c2ccccc2N1 (stereo not given) | -1.65% [at 23.6 µM]
5 | CC(=O)Nc1ccc(S(=O)(=O)/N=C2/NC(=O)/C(=C\c3ccco3)S2)cc1 | -1.55% [at 23.6 µM]
6 | Fc1ccc(CNc2ccc(N3CCN(Cc4ccccc4)CC3)cc2)cc1 | -2.51%
7 | CCCC[C@H](NC(=O)[C@@H]1CCCN1C(=O)[C@H]1CCCN1C(=O)[C@H](Cc1ccccc1)NC(=O)[C@@H](Cc1c[nH]c2ccccc12)NC(=O)[C@H](C)NC(=O)[C@H](CCCN=C(N)N)NC(=O)OC(C)(C)C)C(N)=O (Boc-RA[dW]F[dP]P[Nle]-NH2) | 1.41%
8 | CCN(CC)c1ccc(/C=N/NC(=O)C(O)c2ccccc2)cc1 (stereo not given) | -3.15% [at 23.6 µM]
9 | CCOc1c(Cl)cc(CNc2ccc3[nH]c(=O)[nH]c3c2)cc1OC | -5.26%
10 | COc1cc(CNc2ccc(N3CCCC3)cc2)ccc1OCc1ccccc1F | -3.03%
11 | CC(=O)N1CCN(c2ccc(NCc3ccccc3)cc2)CC1 | -8.48%
12 | COC(=O)CSc1cc([N+](=O)[O-])ccc1NC(=O)OC | 6.45% [at 23.6 µM]
13 | O=C(CNc1ccc(Cl)cc1)c1ccc(Br)cc1 | 1.37%
14 | OCC(CO)NC1C[C@](O)(CO)[C@@H](O)[C@H](O)[C@H]1O (stereo not given in full) | 2.15% [at 287 µM]
15 | Cc1cccn2c(=O)c3cc(C#N)c(=NC(=O)c4cccs4)n(CCCOC(C)C)c3nc12 | 12.3% [at 23.6 µM]
16 | COc1cc2cc(CN(Cc3nnnn3Cc3ccccc3)CC3CCCO3)c(=O)[nH]c2cc1OC (stereo not given) | 6.87% [at 23.6 µM]
17 | O=S(=O)(c1ccccc1)N1CCNCC1 | 12.7%
18 | Cc1ccc(/C=N\Nc2nc3ccc(Cl)cc3[nH]2)o1 | -0.392%
19 | O=C(Nc1ccc(OCC(=O)N2CCN(S(=O)(=O)c3ccccc3)CC2)cc1)c1ccco1 | 2.43%
20 | Cc1ccc(CCNC(=O)CNC(=S)N(Cc2ccccc2)Cc2cccnc2)cc1 | 4.95%

Row | Compound | activity change
21 | COc1ccc(S(=O)(=O)N2CCN(C(=O)COc3ccc4c(C)cc(=O)oc4c3)CC2)cc1 | 9.75%
22 | Cc1ccc(C2NC(=O)c3c(sc4c3CCN(C)C4)N2)s1 (stereo not given) | 8.42%
23 | O=[N+]([O-])c1ccccc1Nc1ccc(O)cc1 | -2.47%
24 | c1ccc(-n2c(-c3cccs3)nc3nc4ccccc4nc32)cc1 | 9.43%
25 | COCCn1c(=NC(=O)c2ccc3c(c2)OCO3)c(C#N)cc2c(=O)n3cccc(C)c3nc21 | 2.06% [at 23.6 µM]
26 | O=C(CSc1nc(C2CC2)nc2ccccc12)Nc1cccc(O)c1 | -0.88%
27 | O=C(CSc1n[nH]c(-c2ccccc2)n1)c1ccc(O)c(O)c1 | -0.0554%
28 | COC(=O)c1ccc(C(=O)OC)c(NC(=S)N2CCOCC2)c1 | 3.82% [at 23.6 µM]
29 | O=C1c2cc(O)c(O)cc2S(=O)(=O)C1c1ccccc1 (stereo not given) | 0.148%
30 | CCOC(=O)N1CCN(c2cc(N(C)CCO)c([N+](=O)[O-])c3nonc23)CC1 | 1.32%
31 | COc1cccc2cc(-c3nc4c(s3)CCc3ccccc3-4)c(=O)oc12 | 8.58%
32 | CCn1c2ccccc2c2nnc(NN)nc21 | -2.78%
33 | O=C(CSc1ccccc1)Nc1nnc(/C=C/c2ccccc2)s1 | 20%
34 | c1ccc(-c2nc3nc4ccccc4nc3n2CC2CCCO2)cc1 (stereo not given) | 10.5% [at 23.6 µM]
35 | O=C1CC(c2ccccc2)Cc2nc(NCc3ccco3)ncc21 (stereo not given) | -2.65%
36 | Cc1cccc(S(=O)(=O)c2c(N)n(-c3ccccc3)c3nc4ccccc4nc23)c1 | 18.9% [at 23.6 µM]
37 | O=C(O)c1cc(NCc2ccccc2)ccc1N1CCOCC1 | -1.74%
38 | O=NOc1ccc(/C=C/c2nccc3c2[nH]c2ccccc23)cc1 | 5.65%
39 | Cc1ccc2c(=O)c3ccccc3n(CCCN)c2c1C | -8.95%
40 | O=c1cc(-c2ccccc2)[nH]c2[nH]n(-c3ccccc3)c(=O)c12 | 0.265%
